Data: PubChem BioAssay AID588590 (National Center for Advancing Translational Sciences (NCATS), 2011)
Hit rate of the full screen: of about 390,000 compounds, about 4,000 (1%) were called active. Roughly 7% stayed inconclusive and do not appear here. Shown is part of a subset that was picked to be rich in actives. Values without a mark were called inactive. The call rests on the fitted dose curve; in most records, active means well fitted inhibition curve with a large enough effect; inconclusive means small, poorly fitted or top-dose-only effect, or another doubt; inactive means no such curve, though single readings can be large or run the other way.

biological target: DNA polymerase iota (Homo sapiens) (UniProt Q9UNA4); test: qHTS for Inhibitors of Polymerase Iota; settings: Pol iota fluorescent replication assay, 10 min; series mostly up to 115 µM; activity, negative = inhibition: at the top concentration
Sequence (Q9UNA4 whole entry, looked up): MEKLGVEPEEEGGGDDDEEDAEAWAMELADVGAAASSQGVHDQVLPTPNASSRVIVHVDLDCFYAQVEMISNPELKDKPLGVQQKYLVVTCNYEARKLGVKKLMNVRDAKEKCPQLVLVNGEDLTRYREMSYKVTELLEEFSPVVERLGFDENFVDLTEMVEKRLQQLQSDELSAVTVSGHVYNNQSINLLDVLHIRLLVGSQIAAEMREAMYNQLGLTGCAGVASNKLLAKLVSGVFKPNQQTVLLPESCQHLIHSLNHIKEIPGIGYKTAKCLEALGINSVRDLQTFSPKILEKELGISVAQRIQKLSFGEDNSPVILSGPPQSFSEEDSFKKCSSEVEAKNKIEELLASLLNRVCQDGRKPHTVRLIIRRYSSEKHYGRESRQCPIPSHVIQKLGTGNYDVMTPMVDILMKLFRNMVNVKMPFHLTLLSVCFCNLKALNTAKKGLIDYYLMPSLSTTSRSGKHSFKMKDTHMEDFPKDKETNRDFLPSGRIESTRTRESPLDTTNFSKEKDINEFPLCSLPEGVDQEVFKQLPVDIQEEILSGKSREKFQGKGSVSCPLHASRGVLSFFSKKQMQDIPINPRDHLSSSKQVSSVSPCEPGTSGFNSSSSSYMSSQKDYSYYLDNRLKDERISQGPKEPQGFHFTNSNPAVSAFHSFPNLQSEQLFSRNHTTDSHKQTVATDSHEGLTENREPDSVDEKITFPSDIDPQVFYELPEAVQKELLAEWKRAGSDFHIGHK
Procedure, shortened: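 Pol iota at 10 nM preincubated 15 min with compounds at room temperature; reaction started with fluorescent substrate, 50 nM final. Fluorescence read kinetically at 0 and 10 min; buffer-only wells as negative control.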
Potency means the concentration at half of the fitted maximal effect.

Compound | activity, negative = inhibition | Potency
CN(CC(=O)Nc1ccccc1F)S(=O)(=O)c1ccc2c(c1)c(=O)n(C)c(=O)n2C | -9.64% | –
Cc1cc(/C=N/NC(=O)CC2(C)OCCO2)c(C)n1-c1ccc(Cl)c(Cl)c1 | 3.54% | –
Cc1ccc(CCNC(=O)C2CCN(c3nnc(-n4cccc4CNc4ccc(C)cc4)s3)CC2)cc1 | 11.6% | –
COc1ccc(-n2c(=O)c3sc4ccccc4c3n(CC(=O)Nc3cccc(C)c3)c2=O)cc1 | 10.2% | –
COc1ccc(-c2cn3nc(N4CCCC(C(=O)NCCCOC(C)C)C4)sc3n2)cc1 (stereo not given) | 23.1% | –
COC1=C/C(=C/c2c(N)n3nc(CC(=O)N4CCOCC4)sc3nc2=O)C=CC1=O | – | 22.4 µM (active)
COc1ccc(Cl)cc1NC(=O)CCC(=O)c1ccc(C)cc1 | 23.5% | –
COc1ccc(CNC(=O)CC2Oc3ccc(C)cc3NC2=O)cc1 (stereo not given) | 15.5% | –
COc1ccccc1CNC(=O)CS(=O)(=O)c1cccc2nsnc12 | 1.49% | –
CC1CCN(S(=O)(=O)c2ccc3c(ccn3CCC(=O)NCc3ccc(N(C)C)cc3)c2)CC1 | -7.35% | –
COc1cc(CNCCSc2nnnn2C)ccc1OCc1c(F)cccc1Cl | -4.04% | –
COc1ccccc1OC(C)C(=O)Nc1ccc(S(=O)(=O)Nc2nccs2)cc1 (stereo not given) | 76.1% | –
Cc1ccc(NC(=O)CSc2nc3c(c(=O)[nH]2)CN(Cc2ccc4c(c2)OCO4)CC3)cc1C | 93.1% | –
COc1ccc(-c2c(C)c3ccc(O)c(CN4CCN(C)CC4)c3oc2=O)cc1OC | -12.2% | –
S=c1[nH]nc(-c2ccco2)n1/N=C/c1ccc(Br)s1 | 7.83% | –
N#Cc1c(C(F)(F)F)cc(-c2cccs2)nc1N1CCCCC1 | -6.85% [at 58.9 µM] | –
Cc1cc(-c2n[nH]c(=S)n2-c2ccc(C)c(C)c2)no1 | -3.17% | –
CCC(C)Cn1c(O)cc2nn(-c3nc4ccccc4s3)c(=O)c-2c1C (stereo not given) | – | 12.6 µM (active)
OCCNc1ncnc2oc(-c3ccco3)c(-c3ccco3)c12 | – | 12.6 µM (active)
O=C(NCc1ccco1)c1nc2ncccn2n1 | 3.64% | –
Cc1nn2c(=O)cc(COC(=O)c3ccccc3NC(=O)COc3ccccc3C)nc2s1 | -2.78% | –
COc1ccc(CCNC(=O)c2ccc3c(c2)nc(C)n3-c2ccc(Br)cc2)cc1OC | -17% | –
Oc1c(CN2CCOCC2)ccc(CN2CCOCC2)c1O | – | 10 µM (active)
CC1(C)N=C(SCc2ccccc2Cl)c2ccccc2N1 | -1.22% | –
CC(C)(C)OC(=O)N1CCC(c2c(C(=O)NCCc3ccsc3)cnn2-c2ccc(F)cc2F)CC1 | -3.98% | –

Compound | activity, negative = inhibition | Potency
Cc1ccc(-c2ccc(CCC(=O)O)n2-c2ccc(C(N)=O)cc2)cc1 | 3.26% | –
COc1cc(OC)c(OC)cc1/C=C1\C=Cc2ccccc21 | 5.35% | –
COc1cc(/C=C/C(=O)OCC(=O)NC2CC2)cc(OC)c1OC | -18% | –
O=C(Nc1ccc(S(=O)(=O)Nc2nccs2)cc1)c1cc(-c2ccncc2)nc2ccccc12 | – | 11.2 µM (active)
Cc1cc(C)cc(NS(=O)(=O)c2ccc3[nH]cc(C(=O)N4CCCCC4)c(=O)c3c2)c1 | -3.74% | –
CC(C)(C)C1CCC(NC(=O)c2cnn3c2NC(=C2CC2)C=C3C(F)F)CC1 (stereo not given) | -18.2% | –
Cc1ccc(N=C2NC(=O)/C(=C/C=C/c3ccco3)S2)cc1C | – | 11.2 µM (active)
COc1ccccc1CCNC(=O)c1cccn1-c1nnc(N2CCCCC2)s1 | 3.68% | –
Cc1ccc2nc(-c3ccc(C)c(NC(=O)Cc4ccccc4)c3)oc2c1 | 17.9% | –
Cc1ccc(CN2C(=O)SC(Nc3ccccc3)C2=O)cc1 (stereo not given) | -9.14% | –
Cc1ccc(OCC(=O)OCc2cc(=O)n3nc(C4CC4)sc3n2)cc1 | – | 89.1 µM (active)
CSc1nc(-c2ccccc2Cl)nc2c1Cc1c(CO)cnc(C)c1O2 | -7.6% | –
COc1cc(-c2noc(-c3ccc(N4CCCC4)c([N+](=O)[O-])c3)n2)cc(OC)c1OC | 13.9% | –
COc1ccccc1NC(=O)Cn1cnc2ccc(S(=O)(=O)N3CCC(C)CC3)cc2c1=O | 2.42% | –
O=C(O)c1ccc(/C=C2\SC(=S)N(NC(=O)c3ccc(Br)cc3)C2=O)cc1 | – | 22.4 µM (active)
CCN(CC)/[N+]([O-])=N/OCOC(=O)Cc1c(C)n(C(=O)c2ccc(Cl)cc2)c2ccc(OC)cc12 | 7.56% | –
Cc1c(Cl)cccc1NC(=O)N1CCN(C(=O)c2nsc3ccccc23)CC1 | -1.97% | –
O=C(Nc1ccccc1Cl)/C(Cl)=C(\Cl)S(=O)c1ccccc1 (stereo not given) | – | 12.6 µM (active)
CC(=O)Oc1cccc(N2C(=O)CC(Nc3ccc(N4CCOCC4)cc3)C2=O)c1 (stereo not given) | – | 20 µM (active)
CN1CCN(/[N+]([O-])=N/Oc2ccc([N+](=O)[O-])cc2[N+](=O)[O-])CC1 | 22.3% | –
COc1cccc(NC(=O)c2ccc3nc(CCc4ccccc4)oc3c2)c1 | 0.161% | –
O=C(Nc1ccc(Cl)cc1)c1cnn2c1NC(=C1CC1)C=C2C(F)F | 2.31% | –
CCOc1ccc(-c2nonc2NC(=O)c2oc3ccc(CC)cc3c2C)cc1 | -15% | –
Cc1ccccc1N/N=C/c1ccc(N2CCOCC2)cc1 | -12.5% | –
Cc1nnc(SCC2=C(C(=O)O)N3C(=O)C(NC(=O)Cn4nc(C)c(Cl)c4C)C3SC2)s1 (stereo not given) | -26.5% | –
